Hck Nef HTS = inhibitors of human Hck kinase activated by Nef; P08631; Recombinant Hck-YEEI plus Nef, Z-Lyte FRET kinase assay; inhibition, % at 20 µM; 220,000 compounds, 0.68% hits; AID 463187;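 active means Hck-Nef kinase inhibition above about 50%, limit read from the data; inactive means inhibition below that limit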;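 further: 0% = DMSO with Hck plus Nef and 100% = Hck alone without Nef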
EP2 modulator = modulators of human EP2 prostaglandin E2 receptor | P43116 | EP2-expressing cells, cAMP HTRF FRET, PGE2 co-stimulation | induction, % at 25 µM | 260,000 compounds, 0.83% hits;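 active means compounds whose cAMP rise, as percent of the full-agonist control response, exceeds 60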;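 further: rat C6 glioma line stably carrying human EP2 under a CMV promoter; the protocol text gives 20 µM as final concentration; 100% = response of wells given 1 µM PGE2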
Target sequence (P43116 whole entry, looked up): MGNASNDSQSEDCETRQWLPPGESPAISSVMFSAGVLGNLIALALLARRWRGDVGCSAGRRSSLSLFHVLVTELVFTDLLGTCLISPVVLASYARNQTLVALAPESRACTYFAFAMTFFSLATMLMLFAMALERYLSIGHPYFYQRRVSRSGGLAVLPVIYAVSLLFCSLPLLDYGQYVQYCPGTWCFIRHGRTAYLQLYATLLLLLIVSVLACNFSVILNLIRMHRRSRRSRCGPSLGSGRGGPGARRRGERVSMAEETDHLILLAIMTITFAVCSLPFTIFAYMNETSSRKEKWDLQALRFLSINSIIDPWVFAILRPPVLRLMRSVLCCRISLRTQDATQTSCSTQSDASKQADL
Arbovirus anti = blocks arbovirus infection. arbovirus infection cell-based antiviral screen. inhibition, % at 10 µM. 200,000 compounds, 0.37% hits; in the data active means inhibition above about 30%
PGE2 EP2 inh = blocks the human prostaglandin E2 receptor EP2 | 260,000 compounds, 0.52% hits | inhibition, % at 25 µM | P43116 | C6 glioma cells expressing human EP2, cAMP TR-FRET; cells stimulated with saturating PGE2;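 active means percent inhibition above 40 after rounding to a whole number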;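 further: rat C6 glioma host cells with rolipram phosphodiesterase inhibitor present; the protocol text gives 20 µM as final concentration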
p97 inhibitor = blocks human p97 ATPase activity. P55072. recombinant p97 ATPase, Kinase-Glo ATP luminescence, 3 h. inhibition, % at 8 µM. 220,000 compounds, 0.42% hits; in the data active means inhibition above about 15%;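 further: 0% = DMSO vehicle and 100% = wells lacking enzyme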
EP2 cAMP induct = human EP2 receptor cAMP induction, negative in counter-screens | AID 1080 | shares compounds with EP2 modulator | calls only at 20 µM (by protocol) | 1,300 compounds, 47% hits | C6 glioma EP2 cells, cAMP HTRF induction; plus low (about EC15) PGE2 agonist;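 active means cAMP induction above 50% in the main assay while under 30% in all four parallel counter assays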;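 further: rat C6 glioma cells stably expressing human EP2 receptor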
An asterisk follows results filed as active; i = inactive; · = not tested or not shown; + = active, no number. Compounds with a hit are over-represented: about 2.4% of the library has one in this group of screens.

SMILES | Hck Nef HTS | EP2 modulator | Arbovirus anti | PGE2 EP2 inh | p97 inhibitor | EP2 cAMP induct
Cc1ccc(-n2c(=S)[nH]c3c(oc4ccccc43)c2=O)cc1C | 7 | 74* | 6 | 16 | 6 | i
CCOC(=O)c1c(-c2ccccc2)oc2ccc(OC)cc12 | -20 | 69* | 8 | 21 | -3 | +
CCN(CC)C(=O)c1nn(-c2ccccc2)c2c1C1CCC2(C)C1(C)C (stereo unspecified) | -22 | 72* | 8 | 7 | -5 | i
Cc1cc(Nc2c(C)n(C)n(-c3ccccc3)c2=O)n2c(nc3ccccc32)c1C#N | 7 | 11 | -5 | · | 9 | ·
Cc1sc2ncnc(SCc3ccco3)c2c1C | 3 | 64* | 6 | 9 | 7 | +
O=C(CSc1nnc2scc(-c3ccc(F)cc3)n12)N1CCCCC1 | · | 17 | · | 7 | · | ·
CC(C)(C)C1CCC(=NNc2ccc(S(N)(=O)=O)cc2[N+](=O)[O-])CC1 (stereo unspecified) | 10 | 68* | -6 | 7 | 3 | +
COc1ccc2cc3c(N)nn(C(=O)C4CCC(C(C)(C)C)CC4)c3nc2c1 (stereo unspecified) | -4 | 69* | -33 | 13 | 6 | i
C=CCn1c(=O)c(C(=O)NCCN(CC)CC)c(O)c2ccccc21 | 3 | -4 | -4 | 6 | -2 | ·
Cc1ncc(-c2ccncc2)c(C2CCN(C(=O)c3ccc(-n4cnnn4)cc3)CC2)n1 | · | -24 | · | · | · | ·
Cc1ccc(NC(=O)CSc2nnnn2-c2ccc3c(c2)OCCO3)cc1 | · | -41 | · | 14 | · | ·
O=c1c2cn[nH]c2nc(SCc2ccccc2F)n1-c1ccc(Br)cc1 | 0 | 83* | -23 | 13 | 1 | +
COc1ccc(OC)c(NC(=O)c2c(NCc3cccnc3)sc3c2CCCCC3)c1 | · | -6 | · | 8 | · | ·
O=c1c2c(n3cnnc3n1C1CCCCC1)-c1ccccc1CC21CCCCC1 | 10 | 68* | -8 | 9 | 4 | +
NC(=O)[C@@H]1CCCNc2c(I)cc([N+](=O)[O-])cc2C(=O)N[C@@H](CO)C(=O)N[C@@H](Cc2ccc(O)cc2)C(=O)N1 | -5 | 26 | 2 | 5 | 6 | ·
COc1ccc(C(=O)NCCCN2CCOCC2)cc1OC | 0 | 68* | 3 | 4 | -2 | i
CC(C)Sc1nc2sc3c(c2c2nnc(SCC(=O)NCc4ccco4)n12)CCCC3 | 5 | 58 | -2 | 11 | -1 | i
CC(=O)Nc1c(C)nn(-c2ccc([N+](=O)[O-])cc2)c1C | 21 | 26 | 3 | 3 | 3 | ·
CC(C)C(=O)Nc1cccc(NC(=O)Cn2c(=O)sc3ccccc32)c1 | · | -16 | · | 7 | · | ·
Cc1cccc(NC2=NC(=S)N(c3ccc(C(=O)O)cc3)C23CCCCC3)c1 | 1 | 97* | -1 | · | 2 | +
O=S(=O)(O)c1ccc2c(N=Nc3c(O)ccc4ccccc34)cccc2c1 | · | 75* | · | 41* | · | i
O=C(O)c1nn(CC(=O)N(C2CCCCC2)C2CCCCC2)c(=O)c2ccccc12 | 17 | 83* | 1 | 4 | 2 | +
Cc1cccc(NC(=O)c2cc(NC(=O)C3CCCCC3C(=O)O)ccc2N2CCCCC2)c1 (stereo unspecified) | 1 | 37 | 8 | 9 | -2 | ·
O=C(c1ccc(Cl)cc1)c1oc2ccccc2c1CS(=O)(=O)c1ccccc1 | 3 | 80* | 4 | 3 | 0 | +
Cc1ccc(NC(=O)/C(=C/c2cccc(Br)c2)NC(=O)c2ccco2)cc1 | -3 | 13 | 3 | 4 | -4 | ·
SMILES | Hck Nef HTS | EP2 modulator | Arbovirus anti | PGE2 EP2 inh | p97 inhibitor | EP2 cAMP induct
Cc1cc(NC(=O)CSc2nnc3c(C)cc4cc5c(cc4n23)OCCO5)no1 | · | 16 | · | 12 | · | ·
Cn1c(=O)c2c(nc(CN3CCN(c4ccccc4)CC3)n2Cc2c(F)cccc2Cl)n(C)c1=O | 0 | 71* | 9 | 2 | 1 | i
O=C(O)/C=C/c1cccc(NC(=O)c2ccc(Cl)cc2)c1 | 22 | 30 | -4 | 10 | -1 | ·
Cc1ccccc1C(=O)Nc1ccc(N2CCN(C(=O)C(C)C)CC2)cc1 | · | -18 | · | 13 | · | ·
Cc1ccc(-c2ccc(/C=C3/NC(=O)NC3=O)o2)cc1[N+](=O)[O-] | 15 | -94 | -32 | 26 | 4 | ·
CC(NC(=O)Nc1ccccc1)C(c1ccccc1)N1CCOCC1 (stereo unspecified) | 0 | -7 | 1 | 5 | 0 | ·
CC1(C)CC(Nc2ccc(C(F)(F)F)cc2[N+](=O)[O-])CC(C)(C)N1 | -15 | -43 | -10 | 5 | 2 | ·
O=C(CN1C(=O)CC(c2ccccc2)=Nc2ccccc21)N1CCCCC1 | · | 10 | · | 10 | · | ·
COC(=O)CSc1nc(C2CC2)cc(C(F)(F)F)c1C#N | 2 | 41 | -9 | 8 | -1 | ·
Clc1ccc(COn2c(-c3ccccc3)nc3ccccc32)cc1 | 0 | 67* | -6 | 3 | -1 | i
O=C(NCc1ccco1)c1cccc(Nc2nc3ccc(Br)cc3[nH]2)c1 | 1 | -5 | -31 | 19 | 7 | ·
Cc1cc(NCCN2CCOCC2)n2c(nc3ccccc32)c1C#N | 25 | 26 | 0 | 12 | -1 | ·
Fc1cccc(CSc2ncnc3c2oc2ccccc23)c1 | 1 | 80* | -6 | 15 | -3 | i
C=CCn1c(SCc2c(C)noc2C)nc2sc(C)c(C)c2c1=O | 1 | 62* | -2 | 8 | -4 | +
O=c1cc(N2CCCCC2)c(-c2ccccc2)nn1Cc1ccccc1Cl | 0 | 70* | -42 | 3 | -4 | +
COP(=O)(OC)c1nc(-c2cccc3ccccc23)oc1NCCc1ccccc1 | 8 | 46 | -4 | 7 | 1 | ·
COc1ccc(N2CC(O)=C(c3nc(-c4ccccc4)cs3)C2=N)cc1 | 21 | -42 | · | 14 | 2 | ·
CC(C)(C)C1CCC(OC(=O)c2ccncc2)CC1 (stereo unspecified) | 2 | 84* | -1 | -2 | 2 | i
Cc1ccccc1C(=N)c1ccccc1Cc1cccc2ccccc12 | · | 72* | · | 37 | · | +
CC1CC(C)CN(CC(=O)NC(c2ccccc2)c2ccccc2)C1 (stereo unspecified) | 15 | 72* | -1 | 9 | -1 | i
CCOC(=O)c1ccccc1NC(=O)C1COc2ccccc2O1 (stereo unspecified) | 0 | 72* | 2 | 11 | 0 | +
COc1ccc(OC)c(-c2csc(N(C)C(=O)C3CCCCC3)n2)c1 | · | -14 | · | 25 | · | ·
Cc1cc(C)nc(N2CCC(C(=O)Nc3ccc(C(F)(F)F)cc3)CC2)n1 | · | -25 | · | 12 | · | ·
COc1cc(O)c2c(=O)cc(-c3ccc(OC)c(-c4c(O)cc(O)c5c(=O)cc(-c6ccc(O)cc6)oc45)c3)oc2c1 | · | -7 | · | 10 | · | ·
O=C(c1ccncc1)N(Cc1nc2ccccc2c(=O)[nH]1)Cc1cccs1 | · | 1 | · | 10 | · | ·
Cc1ccc(N(CCc2ccccn2)N=O)cc1 | · | -28 | · | 18 | · | ·
COc1ccccc1NC(=O)c1c(C)oc2c1CCCC2 | 12 | 79* | 6 | 20 | -2 | i
N#Cc1ccc(CSc2nnc(NC(=O)c3ccc(=O)[nH]c3)s2)cc1 | 0 | 2 | · | 5 | 8 | ·
